Test results from PubChem BioAssay AID1671192 (National Center for Advancing Translational Sciences (NCATS), 2021).
Results filed as inconclusive are left out. Calls of active or inactive are those of the source. Calls come from the whole dose curve; as a rule, active = well fitted curve in the direction sought with a large enough effect; inconclusive = small, poorly fitted or top-dose-only effect, or another doubt; inactive = no such curve, though single readings can be large or run the other way.

Molecular target: Polyunsaturated fatty acid lipoxygenase ALOX15 (Homo sapiens) (UniProt P16050)
Test: Counterscreen qHTS for inhibitors of human arachidonate 12S-lipoxygenase (ALOX12): ALOX15 Assay
Conditions: purified ALOX15 enzyme activity; series mostly up to 110 µM
Method in brief: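 Xylenol orange–ferric complex formation, read as the 573 nm to 405 nm absorbance ratio, tracks product from 50 uM arachidonic acid turned over for 30 min at RT. Enzyme is 40 nM ALOX15, pH 7.5 HEPES buffer, compound-preincubated 15 min.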

Chain of Polyunsaturated fatty acid lipoxygenase ALOX15 (Homo sapiens) (P16050 whole entry, looked up): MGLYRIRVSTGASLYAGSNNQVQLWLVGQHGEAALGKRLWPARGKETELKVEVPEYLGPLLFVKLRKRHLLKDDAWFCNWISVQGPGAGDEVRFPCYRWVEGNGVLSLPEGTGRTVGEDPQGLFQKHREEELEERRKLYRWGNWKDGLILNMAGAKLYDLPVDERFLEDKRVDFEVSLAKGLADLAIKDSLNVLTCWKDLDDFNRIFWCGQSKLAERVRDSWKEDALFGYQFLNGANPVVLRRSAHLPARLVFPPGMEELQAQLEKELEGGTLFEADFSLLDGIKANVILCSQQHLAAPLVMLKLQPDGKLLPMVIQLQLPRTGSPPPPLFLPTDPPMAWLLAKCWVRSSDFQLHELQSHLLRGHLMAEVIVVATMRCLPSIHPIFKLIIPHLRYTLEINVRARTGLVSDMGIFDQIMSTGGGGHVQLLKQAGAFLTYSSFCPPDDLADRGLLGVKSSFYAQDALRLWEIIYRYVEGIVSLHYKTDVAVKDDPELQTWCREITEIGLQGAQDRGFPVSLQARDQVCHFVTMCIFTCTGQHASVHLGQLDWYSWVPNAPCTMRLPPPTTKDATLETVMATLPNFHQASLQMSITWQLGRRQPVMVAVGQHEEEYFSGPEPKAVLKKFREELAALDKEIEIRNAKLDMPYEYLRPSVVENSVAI

Compound | outcome
NCc1ccc(-c2cc(C(F)(F)F)ccc2Cl)cc1 | inactive
CCNc1ncnc2c1CN(C1CCCNC1)C(=O)CN2C (stereo not drawn) | inactive
O=C(Nc1ccc(Cl)cc1Cl)c1c[nH]c2cccnc12 | inactive
O=C(c1cc(C2CC2)nc2onc(C3CCNCC3)c12)N1CCCCC1 | inactive
CN1CC(=O)N(C2CCCNC2)Cc2c(NCCCO)ncnc21 (stereo not drawn) | inactive
CN1CC(=O)N(C2CCCNCC2)Cc2c1ncnc2N1CCC(N2CCCCC2)CC1 (stereo not drawn) | inactive
Cc1noc(C)c1S(=O)(=O)N1CCC(N2CCOC2=O)CC1 | inactive
CCN1CCCC12Cc1ccccc1CN(C(=O)c1ccccc1)C2 (stereo not drawn) | inactive
O=C1NCc2ccccc2CC12CCN(C/C=C/c1ccccc1)CC2 | inactive
Cc1ccc(C(=O)N2CCC3(CC(C(C)C)=NO3)C2)cc1 (stereo not drawn) | inactive
CC(C)NC(=O)N1CCC(c2nnc3n2CCNC3)CC1 | inactive
CN1CC(=O)N(c2cccc(F)c2)Cc2c(NC3CCNCC3)ncnc21 | inactive
CCN1CCCC2(Cc3ccccc3CN([S+](=O)([O-])c3ccccc3)C2)C1 (stereo not drawn) | inactive
COC[C@@H]1CCCN1c1ncnc2c1CN(C1CCNC1)C(=O)CN2C (stereo partly drawn) | inactive
CN1CC(=O)N(C2CCNCC2)Cc2c1ncnc2N1CCC(N2CCOCC2)CC1 | inactive
COCCNc1ncnc2c1CN(C1CCNCC1)C(=O)CN2C | inactive
COc1ccc(N(C)C2CN(C(=O)OC(C)(C)C)C2)cc1 | inactive
CC(C)c1nc2c(c(-c3ccc(Cl)cc3)n1)CCN(C(=O)c1ccc3c(c1)OCO3)CC2 | inactive
CN1CC(=O)N(C2CCNCC2)Cc2c(NC3CCCCCC3)ncnc21 | inactive

Compound | outcome
O=C1NCc2ccccc2CC12CCN(Cc1ccccc1F)C2 (stereo not drawn) | inactive
CN(C)C(=O)N1CCn2c(nnc2-c2cncc(Br)c2)C1 | inactive
CC(=O)N1CCCC2(CC(c3ccccn3)=NO2)C1 (stereo not drawn) | inactive
CN1CCC2(Cc3ccccc3CN(C(=O)CCN)C2)C1 (stereo not drawn) | inactive
CCN1CCCCC12Cc1ccccc1CN(C(=O)C1CCN(C)CC1)C2 (stereo not drawn) | inactive
C[C@H](C(=O)N1Cc2ccccc2CC2(CCN(Cc3ccncc3)C2)C1)c1ccccc1 (stereo partly drawn) | inactive
O=Cc1ccc(-c2ccc(F)cc2)cc1 | inactive
COc1ccc(-c2cc(C(=O)NCC(C)C)c3c(C4CCCN4)noc3n2)cc1 (stereo not drawn) | inactive
O=C(NC1CCNCC1)c1cc(C2CC2)nc2onc(C3CCCN3)c12 (stereo not drawn) | inactive
CCc1nc2c(c(-c3ccc(OC)cc3)n1)CCN(Cc1ccc(OC)cc1)CC2 | inactive
O=C1NCc2ccccc2CC12CCN(CCCc1ccccc1)CC2 | inactive
CNCc1ccccc1OC(F)(F)F | inactive
CN1CC(=O)N(C2CCCNC2)Cc2c(NCC(C)(C)C)ncnc21 (stereo not drawn) | inactive
CNCc1ccccc1C(F)(F)F | inactive
Cc1ccc(-c2ccc(C=O)cc2)cc1Cl | inactive
COc1ccc(CNc2ncnc3c2CN(C2CCNCC2)C(=O)CN3C)cc1 | inactive
CN1CC(=O)N(c2ccc(Cl)cc2)Cc2c(NCC3CC3)ncnc21 | inactive
COc1ccc(N2CC3CCC(C2)N3[S+](C)(=O)[O-])cc1 | inactive
NCc1cccc(-c2cc(C(F)(F)F)ccc2Cl)c1 | inactive
